In PubChem BioAssay (NCATS):
Results filed as inconclusive are left out. The source made the active and inactive calls. Unless noted, the call rests on the fitted dose curve; in most records, active means well fitted curve in the direction sought with a large enough effect; inconclusive means small, poorly fitted or top-dose-only effect, or another doubt; inactive means no such curve, though single readings can be large; an effect the other way counts as inactive or inconclusive.

Experiments:
[1] = qHTS profiling of the MIPE4 collection as inhibitors of Plasmodium falciparum (3D7) proliferation (AID 743344; call rule not given here;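 further: scaled between DMSO vehicle wells and 0.29 µM artemisinin as full inhibition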); conditions: P. falciparum 3D7 in erythrocytes, SYBR Green DNA fluorescence, 72 h; at 28.5 µM unless noted
In short: (§1)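 Parasite DNA was quantified by SYBR Green I fluorescence (ex 485, em 535 nm) after overnight lysis in saponin/Triton buffer at room temperature. Cultures at 0.3% parasitemia and 2.5% hematocrit were first exposed to compound for 72 h at 37 C; signals were normalised to artemisinin (0.29 uM) and vehicle wells.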

[2] = qHTS profiling of the MIPE4 collection as inhibitors of Plasmodium falciparum (DD2) proliferation (AID 743345; call rule not given here); conditions: P. falciparum Dd2 in erythrocytes, SYBR Green DNA, 72 h; at 28.5 µM unless noted
In short: as §1

[3] = qHTS profiling of the MIPE4 collection as inhibitors of Plasmodium falciparum (DD2) proliferation (Rep 2) (AID 743346; call rule not given here); conditions: P. falciparum Dd2 in erythrocytes, SYBR Green DNA, 72 h; at 28.5 µM unless noted
In short: as §1

[4] = qHTS profiling of the MIPE4 collection as inhibitors of Plasmodium falciparum (HB3) proliferation (AID 743347; call rule not given here;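 further: plate controls were DMSO vehicle wells for no effect and artemisinin wells for full effect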); conditions: P. falciparum HB3 in erythrocytes, SYBR Green DNA, 72 h; at 28.5 µM unless noted
In short: as §1

[5] = High-throughput drug toxicity screening in the BPDCN cell line Gen2.2 (AID 1224824; call rule not given here;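 further: cells exposed to compounds for 48 h before reading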); conditions: Gen2.2 BPDCN cells; at 45.8 µM (top of the series) unless noted
In short: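 CellTiter-Glo luminescence after 48 h compound exposure of Gen2.2 cells; percent activity set with DMSO as 100% and bortezomib (9.2 uM final) as 0%. Cells seeded at 500 per well, RPMI + 10% FBS, 37 °C.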

[6] = High-throughput drug toxicity screening in the BPDCN cell line Cal-1 (AID 1224825; call rule not given here); conditions: Cal-1 BPDCN cell viability, qHTS; at 45.8 µM (top of the series) unless noted
In short: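 CellTiter-Glo luminescence after 48 h compound exposure; percent activity scaled with DMSO as 100% and bortezomib (9.2 uM final) as 0%. Cal-1 cells seeded at 500/well in RPMI, 10% FBS, no phenol red.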

[7] = qHTS assay for measurement of the activity of small molecule inhibitors on Zika virus induced Caspase-3 activity in human iPSC derived neural progenitor cells (hNPCs) (AID 1224857); further: % of control where 0% means no effect; nearly all actives have a fitted effect of over 65% in size
In short: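 Caspase-3/7 induction by a 6-hour ZIKV infection was quantified with a luminescent Caspase-Glo 3/7 reagent incubated 30 minutes at room temperature. Compounds were preincubated with hNPCs for 1 hour; inhibition was calculated against uninfected and infected control wells.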

[8] = qHTS assay for measurement of the activity of small molecule inhibitors on Zika virus induced Caspase-3 activity in human astrocytoma cells (AID 1224859);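 further: plate controls were ZIKV-infected untreated cells for no effect and uninfected cells for full effect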
In short: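 In SNB-19 cells plated at 250 cells/well and grown 16-20 h, compounds were applied 1 h before ZIKV (2 FFU/cell). Six hours later caspase-3/7 luminescence was recorded.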

[9] = qHTS Screen of the MIPE 4.0 Collection Against Ewings Sarcoma (RDES) (AID 1259252); further: nearly all actives have a fitted effect of over 35% in size; further: potency means the concentration at half of the fitted maximal effect
In short: (§2)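 Dose series incubated 48 h with cells in RPMI plus 5% FBS, glutamine and penicillin/streptomycin; cell viability then quantified via CellTiter-Glo.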

[10] = qHTS Screen of the MIPE 4.0 Collection Against Ewings Sarcoma (TC71) (AID 1259253); further: nearly all actives have a fitted effect of over 40% in size; further: potency means the concentration at half of the fitted maximal effect
In short: as §2

[11] = qHTS Screen of the MIPE 4.0 Collection Against Ewings Sarcoma (EW8) (AID 1259255); further: nearly all actives have a fitted effect of over 35% in size; further: potency means the concentration at half of the fitted maximal effect;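 on viability: 100% = DMSO-treated cells and 0% = medium-only wells without cells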
In short: as §2

[12] = qHTS Screen of the MIPE 4.0 Collection Against Ewings Sarcoma (TC32) (AID 1259256); further: nearly all actives have a fitted effect of over 45% in size; further: potency means the concentration at half of the fitted maximal effect
In short: as §2

[13] = qHTS assay to identify small molecule inhibitors of chordoma cells - UCH-1 (AID 1259355); further: on the % scale 0 is the no-effect control and ±100 the full control effect; nearly all actives have a fitted effect of over 55% in size
In short: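 Screening used approved and investigational drugs in 15-point titration against 800 seeded cells per well. A fixed combination of auranofin with camptothecin, doxorubicin, rubitecan and topotecan followed compound addition, and growth was scored by CellTiter-Glo after 48hr.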

[14] = qHTS assay to identify small molecule inhibitors of chordoma cells - UCH-2 (AID 1259356); further: on the % scale 0 is the no-effect control and ±100 the full control effect

SMILES	parasite growth, % of DMSO control [1] [%]	parasite growth remaining, % of DMSO control (lower = more inhibition) [2] [%]	parasite growth, % of control (lower = inhibition) [3] [%]	growth, % of control [4] [%]	cell viability, % of control (lower = more cytotoxic) [5] [%]	viability (% of control) [6] [%]	Potency [7]	Potency [8]	Potency [9]	Potency [10]	Potency [11]	Potency [12]	Potency [13]	Potency [14]
NC(=O)c1cccc(N)c1	96.3	95.5	93.2	54.9	84.2	109	inactive	inactive	inactive	inactive	inactive	inactive	–	–
Cc1nnc(NS(=O)(=O)c2ccc(N)cc2)s1	22.2	–	8.26	38.9	114	13.2	inactive	inactive	14.8 µM (active)	10.5 µM (active)	13.2 µM (active)	–	inactive	inactive
COc1ccc(-c2ccc3cc(C(=O)O)ccc3c2)cc1C12CC3CC(CC(C3)C1)C2	–	98.8	58.3	111	521	112	inactive	inactive	2.09 µM (active)	2.96 µM (active)	inactive	–	inactive	inactive
O=S(=O)(c1cccc2cnccc12)N1CCCNCC1	–	–	–	–	21.4	94.6	inactive	inactive	26.4 µM (active)	–	inactive	inactive	inactive	inactive
CC1=C(C(=O)O)N2C(=O)[C@@H](NC(=O)C(N)c3ccccc3)[C@H]2SC1 (some centres undefined)	101	95.4	151	–	114	12.1	inactive	inactive	inactive	inactive	inactive	inactive	–	–
CS(=O)(=O)c1ccc([C@@H](O)[C@@H](CO)NC(=O)C(Cl)Cl)cc1	40.4	51.5	55.8	56.8	94.5	86.4	inactive	inactive	13.2 µM (active)	16.6 µM (active)	–	18.7 µM (active)	inactive	inactive
